# Source: PubChem BioAssay (National Center for Advancing Translational Sciences (NCATS))
# Sm TGR inh: S. mansoni TGR enzyme inhibition; Q962Y6; purified TGR, DTNB reduction, TNB absorbance 405 nm; Potency, µM (highest dose often 114 µM), without a hit: at the top dose activity change, negative = inhibition, actives largely listed as inhibitors; 3% of 360,000 active; AID 485364; also: potency is read from the fitted curve at half-maximal effect; % is scaled to controls: 0 for no effect and ±100 for the full control effect; nearly all actives have a fitted effect of over 60% in size
#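 TGR 20 nM + NADPH 100 uM (dispensed conc.), cpd preinc 15 min RT; start with NADPH (500 uM addition) then DTNB (15 mM addition). Kinetic TNB absorbance, 405 nm filter. Four-parameter Hill fit across titration.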
# Pf growth 96h: inhibits malaria parasite growth, 96 h; P. falciparum luciferase reporter growth, 96 h; Potency, µM (doses to about 28.7 µM), for the others: at the highest dose activity change, negative = inhibition, usual class: inhibitors; 6.9% of 320,000 active; AID 504834; also: potency is read from the fitted curve at half-maximal effect; % is scaled to controls: 0 for no effect and ±100 for the full control effect
#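 Readout is luminescence from an integrated firefly luciferase in P. falciparum. Red cells, 2% hematocrit and 0.05% parasitemia final, were cultured with compound through two parasite generations (96 hours) at 37 C, 5% CO2.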
# HCV inh: inhibitors of hepatitis C virus infection | Huh7.5.1 HCVcc-Cre infection, luciferase reporter, 44 h | Potency, µM (top dose mostly 41.8 µM), for inactives: at the highest dose activity change, negative = inhibition, actives largely listed as inhibitors | 3.4% of 340,000 active; also: potency is read from the fitted curve at half-maximal effect; % is scaled to controls: 0 for no effect and ±100 for the full control effect
#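 Antiviral activity was scored by luciferase reporter output from cells infected with HCVcc-Cre (~0.5 moi) in presence of compound, 44 h infection period, cells seeded 1,000/well 4 h prior.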
# HCMV antiviral: inhibitors of human cytomegalovirus; HFF cells, HCMV-luciferase reporter, 72 h; stronger effect = lower value; activity change, negative = inhibition, % at 57.5 µM; 4.5% of 410,000 active; AID 1259415; in the data active = activity change below about -60%; inconclusive = no clear call, values can overlap the other calls; inactive = above about -39%; also: % is scaled to controls: 0 for no effect and ±100 for the full control effect
#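 Compounds were evaluated in HFFs infected with an HCMV luciferase reporter virus (MOI 1 PFU/cell). Luciferase in lysates collected 72 h post infection served as the replication measure.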
# Pf growth 48h: P. falciparum growth inhibition at 48 hours (one generation); P. falciparum luciferase growth in erythrocytes, 48 h; Potency, µM (highest dose often 28.7 µM), inactives show top-dose activity change, negative = inhibition, hits mostly inhibitors; 5.9% of 310,000 active; AID 504832; also: potency is read from the fitted curve at half-maximal effect; % is scaled to controls: 0 for no effect and ±100 for the full control effect
#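 Firefly luciferase activity from engineered P. falciparum reports growth; inhibitors lower the luminescent signal. Cultures contained 2% hematocrit erythrocytes at 0.1% final parasitemia.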
# SARS PLP yeast: SARS-CoV PLP inhibition in yeast. S. cerevisiae expressing SARS-CoV PLpro, growth rescue. Potency, µM (highest dose often 32.9 µM), for the others: at the highest dose activity, positive = growth rescue, usual class: activators. 0.19% of 330,000 active; calls by dose curve; also: potency is read from the fitted curve at half-maximal effect; 0% is about no effect; nearly all actives have a fitted effect of over 55% in size
# An asterisk follows results filed as active; i = inactive; ? = inconclusive; · = no result shown; [ ] = remark or other dose. Sampled rows, rich in hits. Any-hit rate of the full collection: about 15%. Unless noted, calls follow the shape of the dose curve; as a rule, active = well fitted curve in the direction sought with a large enough effect; inconclusive = small, poorly fitted or top-dose-only effect, or another doubt; inactive = no such curve, though single readings can be large; an effect the other way counts as inactive or inconclusive.
SMILES,Sm TGR inh,Pf growth 96h,HCV inh,HCMV antiviral,Pf growth 48h,SARS PLP yeast
COc1ccc(/[N+]([O-])=C/c2ccoc2)cc1,5µM*,220%,-4%,49,187%,0%
O=C(CCN1CCc2ccccc2C1)Nc1ccc(F)cc1,13%,·,3%,-2,-13%,1%
COc1ccc(NC(=O)CN2C(=O)COc3ccc(S(=O)(=O)N4CCCCCC4)cc32)cc1,2%,10µM*,?,?,5%,3%
CC1CCC(N2CCN(C(=O)c3ccccc3F)CC2)CC1 (configuration not stated),7%,12µM*,3%,5,0%,7%
CCN(CC)C(=O)c1sc2c(c1C)c(=O)n(-c1ccc(C)c(C)c1)c(=O)n2Cc1cc(=O)n2ccccc2n1,10%,·,·,14,·,·
CCc1cccc(C)c1NC(=O)c1ccc(CN2CCc3ccccc3C2)cc1,1%,1.5µM*,?,-11,4.7µM*,-11%
CC1(c2nnnn2Cc2ccccc2)CCC(=O)N1CC1CCCCC1 (configuration not stated),·,·,·,-7,·,·
CN(CC(=O)Nc1ccc(F)cc1)C(=O)c1cccc(S(=O)(=O)N2CCN(c3ccccc3)CC2)c1,5%,?,-42%,-15,-17%,7%
Cc1cc(C)c2nc(SC(C)C#N)cc(C)c2c1 (configuration not stated),-9%,16%,10µM*,-22,·,5%
CCc1ccc(S(=O)(=O)c2nnn3c2nc(Nc2cc(OC)ccc2OC)c2sccc23)cc1,6%,·,·,11,·,·
COc1ccc(C(=O)OCC(=O)c2ccc(S(=O)(=O)N3CCCCC3)cc2)c(OC)c1,-1%,?,-4%,-27,?,3%
Cc1cccn2c(=O)c3c(nc12)N1CCCCCC1C1(C3)C(=O)N(C)C(=O)N(C)C1=O (configuration not stated),4%,2.6µM*,18%,-28,?,1%
Cc1oc(C(C)(C)C)cc1C(=O)NCc1ccc2c(c1)OCO2,-5%,3%,-21%,12,-1%,1%
O=C(NC(=S)Nc1ccc(Cc2ccncc2)cc1)c1ccccc1F,·,11%,-25%,-99*,?,0%
Cc1cc(S(=O)(=O)N(Cc2cccs2)Cc2ccccc2F)ccc1-n1cnnn1,1%,?,?,-64*,?,3%
O=C1O/C(=C/c2ccccc2)c2ccccc21,15%,49%,-21%,6,2%,-24%
COc1ccc(-n2cc(CN3CCCC3)c(-c3cccc(F)c3)n2)cc1,0%,249%,-16%,?,?,0%
Cc1cc(-c2ccc(C(C)C)c(S(=O)(=O)Nc3cc(C)on3)c2)on1,-13%,13µM*,8%,-4,17%,5%
CC(C)(C)c1ccc(/C=C/C(=O)N2CCc3ccccc3C2)cc1,0%,0.74µM*,-11%,-10,0.93µM*,-12%
Cc1cccc(NC(=O)CSc2nnc(NC(=O)CN3CCCCC3)s2)c1,-6%,-9%,2%,-10,10%,0%
CN1CCc2c(c3c(n2C)CCN(C)C3c2ccc(F)cc2)C1c1ccc(F)cc1 (configuration not stated),?,·,0%,3,?,-2%
COC(=O)[C@@H](Cc1c[nH]c2ccccc12)NC(=O)c1ccc2c(c1)OCO2,-23%,i,15%,-105*,268%,-2%
CCOc1ccccc1NC(=O)/C=C/C(N)=O,4µM*,24%,13%,9,·,-32%
COc1cccc(CNc2nc(NCC3CC3)nc3ccsc23)c1,·,·,·,-71*,·,·
Cc1cc(C(=O)NC(Cc2c[nH]c3ccccc23)C(=O)O)c(C)o1 (configuration not stated),-8%,?,-5%,36,-2%,-10%
SMILES,Sm TGR inh,Pf growth 96h,HCV inh,HCMV antiviral,Pf growth 48h,SARS PLP yeast
Cc1ccc(N2C(=O)CS(=O)(=O)C23C(=O)N(Cc2ccc(Cl)cc2)c2ccccc23)cc1C (configuration not stated),6%,·,·,0,·,·
CCC(=O)c1ccc(OCc2cn(CC(=O)c3ccc(O)cc3)nn2)cc1,·,·,-1%[8.37 µM],4,·,·
O=C1CSc2ccc(C(=O)O)cc2N1,3%,12µM*,8%,6,3%,1%
Cn1c(=O)cc(OCCCC(=O)Nc2ccc(F)cc2)c2ccccc21,7%,·,·,-27,·,·
Cc1ccccc1Nc1nc(-c2sc(NC(=O)c3ccco3)nc2C)cs1,?,?,?,25,12µM*,-5%
O=C(Cn1ncc(Cl)c(Cl)c1=O)N1CCN(S(=O)(=O)c2ccc3ccccc3c2)CC1,22µM*,?,5.6µM*,-86*,-14%,-18%
Cc1ccccc1Nc1nnc(SCC(=O)NC(=O)Nc2ccc3c(c2)OCCO3)s1,3%,67%,1%,·,53%,-12%
O=C(Nc1cccc(/C=C/c2nc3ccccc3c(=O)[nH]2)c1)c1ccccc1Cl,1%,3%,5µM*,40,4%,-2%
CN(C)c1cc(-c2cccc(C(F)(F)F)c2)oc(=O)c1Cl,·,·,-1%,-31,·,·
Fc1ccc(NC(=S)NCCN2CCOCC2)c(F)c1F,4%,26%,13%,?,12%,-1%
CCS(=O)(=O)N1CCN=C1SCc1cccnc1,7%,25%,34%,-24,?,2%
CCCOC(=O)c1ccc(Oc2c(-c3ccc(O)cc3O)n[nH]c2C)cc1,0%,?,?,-77*,36%,-20%
Cc1cc(/C=N\NC(=O)CC(=O)NC2CCCCC2)c(C)n1-c1cccc(Cl)c1Cl,-1%,8.3µM*,5%,-33,-6%,7%
COc1ccc(OC)c(/C=N/NC(=O)c2cnccn2)c1,2%,63%,24%,16,-3%,0%
